Test results from publication PMC8384837, “Expanding the binding specificity for RNA recognition by a PUF domain”.

What follows are sequences tested against PUM1 PUF domain R5-RHG (Homo sapiens, UniProt Q14671 828-1176, C1007R;R1008H;Q1011G) (assay: yeast three-hybrid, YBZ-1, SC-Leu-His + 0.5 mM 3-AT, 4 days). Conditions: tags: N-Gal4 AD-HA kept; label: inside an RPR1-promoter hybrid RNA with tandem MS2 sites; ssRNA.
Outline: (§1)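 Matching RNA elements and Pumilio-1 PUF domain libraries, randomized at the three base-contacting residues of every repeat, were co-expressed from a centromeric plasmid in strain YBZ-1 (LexA–MS2 coat fusion, HIS3 reporter). The repeat regions were PCR-amplified and Illumina-sequenced from cells grown four days on SC-Leu (input) or SC-Leu-His + 0.5 mM 3-AT (selection). The interaction score is the log change in variant frequency from input to selection. It is computed in log2, with a pseudocount of 1 for absent variants.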

Question: With “GGCUAGAACUAGUGGAUCCCCCGGCGCCCGGCGGCUCGAGCCCGGGUAAGUGUAAAUAGUCUGCAUGCCGCCGGGCGCCAUGCCUGCAGGUCGACUCUAGAAAACAUG” as the sequence, how does the binding signal read?
Answer: Its binding signal is 2.92 log2 enrichment (interaction score).

Question: How did the binding signal turn out when “GGCUAGAACUAGUGGAUCCCCCGGCGCCCGGCGGCUCGAGCCCGGGUAAGUGUCAAUAGUCUGCAUGCCGCCGGGCGCCAUGCCUGCAGGUCGACUCUAGAAAACAUG” was run?
Answer: The binding signal was 5.64 log2 enrichment (interaction score).

Question: For “GGCUAGAACUAGUGGAUCCCCCGGCGCCCGGCGGCUCGAGCCCGGGUAAGUGUUAAUAGUCUGCAUGCCGCCGGGCGCCAUGCCUGCAGGUCGACUCUAGAAAACAUG”, which binding signal is on record?
Answer: The binding signal was 5.88 log2 enrichment (interaction score).

The sequences below were run against PUM1 PUF domain R2-LWS (Homo sapiens, UniProt Q14671 828-1176, N899L;Y900W;Q903S) in the same assay as above. Conditions: tags: N-Gal4 AD-HA kept; label: inside an RPR1-promoter hybrid RNA with tandem MS2 sites; ssRNA.
Outline: as §1

Question: For “GGCUAGAACUAGUGGAUCCCCCGGCGCCCGGCGGCUCGAGCCCGGGUAAGUGUAAAUAGUCUGCAUGCCGCCGGGCGCCAUGCCUGCAGGUCGACUCUAGAAAACAUG”, which binding signal is on record?
Answer: The binding signal was 2.23 log2 enrichment (interaction score).

Question: “GGCUAGAACUAGUGGAUCCCCCGGCGCCCGGCGGCUCGAGCCCGGGUAAGUGUAAAAAGUCUGCAUGCCGCCGGGCGCCAUGCCUGCAGGUCGACUCUAGAAAACAUG” was tested. Which binding signal did it give?
Answer: Its binding signal is 7.72 log2 enrichment (interaction score).

Question: How did the binding signal turn out when “GGCUAGAACUAGUGGAUCCCCCGGCGCCCGGCGGCUCGAGCCCGGGUAAGUGUAAAGAGUCUGCAUGCCGCCGGGCGCCAUGCCUGCAGGUCGACUCUAGAAAACAUG” was run?
Answer: The binding signal was 4.16 log2 enrichment (interaction score).
